# Bioassay records as filed in PubChem.
# Rows were chosen to be rich in hits. Some 9.4% of all compounds tested hit in one or more screens of this group.
# NPC1 promoter act: activates the NPC1 promoter; hit rate 2.4% among 320,000; Potency, µM (top dose mostly 9.22 µM), without a hit: at the top dose activation, usual class: activators; Huh7 NPC1 promoter luciferase reporter, 24 h; further: % of control where 0% means no effect; nearly all actives have a fitted effect of over 60% in size
#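 Luminescence read-out of NPC1 promoter-driven luciferase in stably transfected Huh7 cells; compounds delivered in DMSO and left 24 h at 37C, 5% CO2, qHTS titration format.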
# SMN2 splice up: increases expression of the SMN2 splice variant. HEK293 SMN2-luciferase splicing reporter, luminescence, 30-36 h. Potency, µM (highest dose often 46.1 µM), for inactives: top-dose activity change, positive = activation, hits mostly activators. hit rate 2.8% among 210,000; further: % of control where 0% means no effect; nearly all actives have a fitted effect of over 55% in size
#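 qHTS luciferase splicing reporter: luminescence rises when SMN2 exon 7 is included in transfected HEK293 cells. Compound exposure lasted 30-36 h at 37C, with 4.5 mM final sodium butyrate as control, followed by a ONE-Glo read.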
# FLuc counter: inhibits or activates purified firefly luciferase, miR-21 counter-screen; P08659; purified FLuc, Km substrates, luminescence inhibition; Potency, µM (titrated, usually from 57.5 µM), inactives show at the top dose activity change, negative = inhibition, usual class: inhibitors; hit rate 6.9% among 360,000; AID 588342;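 further: plate controls were vehicle for no effect and reference inhibitor for full effect; nearly all actives have a fitted effect of over 55% in size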
# Target sequence (P08659 whole entry, looked up): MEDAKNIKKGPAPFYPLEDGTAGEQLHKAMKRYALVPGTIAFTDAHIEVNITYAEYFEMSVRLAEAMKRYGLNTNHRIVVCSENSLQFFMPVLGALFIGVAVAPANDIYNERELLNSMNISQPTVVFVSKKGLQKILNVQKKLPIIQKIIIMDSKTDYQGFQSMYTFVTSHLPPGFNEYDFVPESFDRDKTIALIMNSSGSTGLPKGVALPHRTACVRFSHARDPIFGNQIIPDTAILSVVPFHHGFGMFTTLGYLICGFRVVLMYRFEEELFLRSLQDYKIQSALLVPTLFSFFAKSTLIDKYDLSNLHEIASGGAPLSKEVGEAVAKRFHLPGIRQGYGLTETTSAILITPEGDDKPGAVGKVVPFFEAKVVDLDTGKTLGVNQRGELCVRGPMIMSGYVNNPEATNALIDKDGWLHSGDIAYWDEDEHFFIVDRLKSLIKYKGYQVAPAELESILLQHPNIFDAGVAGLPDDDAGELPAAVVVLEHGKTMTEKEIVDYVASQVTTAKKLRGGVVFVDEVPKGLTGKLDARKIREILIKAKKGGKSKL
#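 Purified P. pyralis luciferase (10nM final) with 10uM D-luciferin and 10uM ATP (Km levels) in 50mM Tris acetate pH 7.5, 10mM Mg acetate, 0.01% Tween-20, 0.05% BSA; qHTS 6-point titration, ~60 µM downward; luminescence read.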
# ELG1 genotox: inducers of genotoxicity in HEK293T ELG1-luciferase cells. HEK293T ELG1-luciferase reporter, luminescence, 16 h. Potency, µM (series often up to 46 µM), for inactives: at the top dose activity change, positive = activation, hits mostly activators. hit rate 1.3% among 330,000. AID 504466; further: % of control where 0% means no effect; nearly all actives have a fitted effect of over 60% in size
#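 Cells (2,000/well) expressing the ELG1-luciferase fusion are dosed by pin tool and kept 16 hr at 37 °C, 5% CO2. Signal comes from ONE-Glo luciferase reagent after 30 min at room temperature.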
# Rab9 promoter act: activators of Rab9 promoter | Huh7 Rab9 promoter-luciferase reporter, luminescence, 24 h | Potency, µM (doses to about 9.22 µM), for inactives: top-dose activation, negative = inhibition, actives largely listed as activators | hit rate 2.8% among 320,000; further: % of control where 0% means no effect; nearly all actives have a fitted effect of over 60% in size
#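 Cell-based reporter: Huh7 stable for Rab9 promoter-driven luciferase, plated in reduced-serum medium with 10% FBS at 1500 cells/well, compound-treated 24 h at 37 °C, luminescence read after 10 min reagent.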
# ELG1 DNA repair: ELG1-dependent DNA repair inhibition. HEK293T ELG1-luciferase reporter, luminescence, 16 h; DNA damage induced by 5-fluorouridine. Potency, µM (doses to about 46.1 µM), without a hit: at the highest dose activity change, negative = inhibition, actives largely listed as inhibitors. hit rate 2.3% among 330,000; further: on the % scale 0 is the no-effect control and ±100 the full control effect; nearly all actives have a fitted effect of over 55% in size
#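 5-Fluorouridine DNA damage + compound/DMSO, 2,000 cells/well, 16 h, 37 °C/5% CO2. ONE-Glo, 30 min RT, luminescence. Readout = decrease in reporter signal.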
# ELG1 FLuc counter: luciferase inhibition in cell-free luciferin readout for ELG1 hits | shares compounds with ELG1 DNA repair | cell-free firefly luciferase luminescence counter-screen, ViewLux | Potency, µM (top dose mostly 46.1 µM), for the others: at the top dose activity change, negative = inhibition, hits mostly inhibitors | hit rate 3% among 350; further: on the % scale 0 is the no-effect control and ±100 the full control effect
# ELG1-Luc inh: confirmation of human ELG1-dependent DNA repair inhibitors | shares compounds with ELG1 DNA repair | HEK293T ELG1-luciferase levels, luminescence; cells co-treated with 5-fluorouridine | Potency, µM (series often up to 46.1 µM), for the others: top-dose activity change, negative = inhibition, actives largely listed as inhibitors | hit rate 68% among 670; further: on the % scale 0 is the no-effect control and ±100 the full control effect; nearly all actives have a fitted effect of over 55% in size
# ELG1 MMS Luc: inhibits ELG1-dependent repair under MMS stimulation in HEK293T cells; hit rate 53% among 670; AID 624249; HEK293T luciferase-tagged ELG1 level, MMS stimulated; shares compounds with ELG1 DNA repair; Potency, µM (top dose mostly 46.1 µM), for inactives: at the highest dose activity change, negative = inhibition, hits mostly inhibitors; further: on the % scale 0 is the no-effect control and ±100 the full control effect; nearly all actives have a fitted effect of over 60% in size
# ELG1 5-FU: confirmation of ELG1 repair inhibitors: viability with 5FU; shares compounds with ELG1 DNA repair; cell viability with 5-FU, ELG1-dependent repair; Potency, µM (highest dose often 46.1 µM), for the others: top-dose activity change, negative = viability loss, hits mostly cytotoxic; 670 tested, under 10 active; AID 624250;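 further: ELG1-luc HEK293T cells cotreated with 5-fluorouridine at 10 µM final; viability measured 16 h after compound addition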
# ELG1 MMS viab: confirmation of ELG1 repair inhibitors: viability with MMS. shares compounds with ELG1 DNA repair. Cell viability with MMS, ELG1-dependent DNA repair. Potency, µM (titrated, usually from 46.1 µM), for inactives: at the top dose activity change, negative = viability loss, usual class: cytotoxic. hit rate 33% among 670. AID 624251;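 further: ELG1-luc HEK293T cells co-treated with 10 µM MMS; viability read 16 h after compound addition; on the % scale 0 is the no-effect control and ±100 the full control effect; nearly all actives have a fitted effect of over 60% in size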
# ELG1 unstim viab: counter-screen for ELG1 repair inhibitors: unstimulated cell viability. shares compounds with ELG1 DNA repair. cell viability counter-screen, unstimulated, luminescence. Potency, µM (highest dose often 45.9 µM), for inactives: at the top dose activity change, negative = loss of viability, usual class: cytotoxic. hit rate 8% among 900. AID 624252;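 further: compound exposure lasted 16 hours before reading; on the % scale 0 is the no-effect control and ±100 the full control effect; nearly all actives have a fitted effect of over 55% in size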
# FLuc biochem: firefly luciferase inhibition counter-screen. shares compounds with ELG1 DNA repair. purified firefly luciferase, luminescence counter-screen. Potency, µM (highest dose often 57.5 µM), without a hit: at the highest dose activity, negative = inhibition, usual class: inhibitors. hit rate 10% among 350; further: on the % scale 0 is the no-effect control and ±100 the full control effect
# * hit, by the source's call; ? = inconclusive; . = no result given. The call rests on the fitted dose curve; in most records, active means well fitted curve in the direction sought with a large enough effect; inconclusive means small, poorly fitted or top-dose-only effect, or another doubt; inactive means no such curve, though single readings can be large; an effect the other way counts as inactive or inconclusive. Potency means the concentration at half of the fitted maximal effect.
SMILES,NPC1 promoter act,SMN2 splice up,FLuc counter,ELG1 genotox,Rab9 promoter act,ELG1 DNA repair,ELG1-Luc inh,ELG1 MMS Luc,ELG1 5-FU,ELG1 MMS viab,ELG1 unstim viab,others
CCOc1cc(S(=O)(=O)NCc2ccncc2)ccc1Cl,-33%,-38%,0%,3%,-33%,?,?,0.56µM*,-8%,0.71µM*,-4%,ELG1 FLuc counter=-1%;FLuc biochem=0%
COc1ccc(OC)c(CCNC(=O)CCCn2c(=O)c3cccn3c3ccccc32)c1,.,.,5%,.,.,.,.,.,.,.,.,
O=S(=O)(c1c(Cl)cc(Br)cc1Cl)N1CCN(C(=S)NC2CC2)CC1,.,.,.,-2%,.,4.1µM*,4µM*,16µM*,?,14µM*,-12%,
O=C(Nc1ccc(N2CCN(C(=O)c3ccco3)CC2)c(Cl)c1)c1cccs1,14%,-28%,-17%,-59%,-1%,4.1µM*,4µM*,13µM*,?,28µM*,25µM*,
COC1=C2C[C@@H](C)C[C@H](OC)[C@H](O)[C@@H](C)/C=C(\C)[C@H](OC(N)=O)[C@@H](OC)/C=C\C=C(/C)C(=O)NC(=CC1=O)C2=O,.,.,.,.,.,.,1.4µM*,2µM*,?,14µM*,?,
Cc1c(C(=O)OCC(=O)N2CCC(C)CC2)oc2ccccc12,9%,.,?,?,21%,?,.,.,.,.,.,
O=C(NCc1ccccc1)c1noc2c1CCCC2,20%,.,-18%,?,21%,24%,.,.,.,.,.,
CN(C)C(=O)c1cc(C(=O)c2ccc(F)cc2Cl)c[nH]1,?,.,?,13%,25%,?,.,.,.,.,.,
O=C(Nc1ccncc1)C1CC1c1ccccc1 (centres undefined),-2%,-38%,2%,-1%,-13%,0.15µM*,?,14µM*,-1%,16µM*,-2%,ELG1 FLuc counter=0%;FLuc biochem=-5%
O=C(COc1ccc(C(=O)c2ccccc2)cc1)Nc1cccnc1,-22%,.,?,-19%,-31%,1µM*,?,1µM*,-2%,1µM*,?,
O=C(c1cc2ncc(Br)cn2n1)N1CCN(C(=O)c2ccco2)CC1,-2%,15%,4%,-5%,-10%,-4%,.,.,.,.,.,
COc1ccc(CNC(=O)C(c2ccc(C)o2)N(Cc2cccs2)C(=O)Cc2cccs2)cc1 (centres undefined),-2%,-3%,-13%,-7%,0%,21µM*,11µM*,?,4%,-4%,?,ELG1 FLuc counter=-14%;FLuc biochem=3%
CCc1ccc(NC(=O)Cn2ccn(-c3ccc(C)c(C)c3)c(=O)c2=O)cc1,.,.,-1%,.,.,.,.,.,.,.,.,
Cn1c(NCCCCO)nc2c1c(=O)n(Cc1ccc(Cl)cc1)c(=O)n2C,.,4%,3%,.,.,.,.,.,.,.,.,
COc1ccc(NC(=O)c2sc3ncnc(N4CCN(c5ccccn5)CC4)c3c2C)cc1Cl,-8%,.,-4%,-10%,-15%,2.6µM*,5.6µM*,13µM*,-7%,?,?,ELG1 FLuc counter=4%;FLuc biochem=-3%
Cc1ccc(S(=O)(=O)Nc2cc3c4c(c2)CCN4C(=O)CC3)cc1,-8%,.,-1%,10µM*,3%,?,.,.,.,.,0%,ELG1 FLuc counter=34%;FLuc biochem=2%
